# High-throughput results (PubChem BioAssay)
# Nrf2 activator – Nrf2 pathway activation; AREc32 ARE-luciferase reporter (MCF7-derived line), luminescence, 24 h; Potency, µM (titrated, usually from 46.1 µM), most hits filed as activators; 0.31% of 410,000 active; AID 624171; note: nearly all actives have a fitted effect of over 65% in size
#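 Reporter line AREc32 (ARE-Fluc), seeded overnight in OPTI-MEM with 5% FBS; compound pin-transferred, 24 hr at 37 deg C, 5% CO2; luminescent read-out.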
# A549 viability – A549 cytotoxicity, counter-screen for Nrf2 inhibitors | A549 ARE-Fluc cells, CellTiter-Fluor viability, 18-24 h | Potency, µM (doses to about 46 µM), hits mostly inhibitors | 0.16% of 390,000 active | AID 504648
#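 A549 ARE-Fluc cells in 5% FBS OPTI-MEM, 5000 cells/well, rested 2 h then exposed to compounds in concentration-response for 18-24 h at 37 °C. Viability by CellTiter-Fluor fluorescence (Ex 405/Em 525) after 30 min; luciferase luminescence (BugLite, 15 min, RT) read afterwards.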
# ATXN2 expr inh – reduces ATXN2 reporter expression in HEK-293 cells. HEK-293 ATXN2-luciferase reporter, luminescence, 24 h. Potency, µM (highest dose often 57 µM), usual class: inhibitors. 0.72% of 360,000 active; note: nearly all actives have a fitted effect of over 55% in size
#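 ATXN2-luciferase reporter cells (luciferase flanked by upstream and downstream ATXN2 gene portions) were treated 24 h at 37 °C with compounds at up to 57 uM. SteadyGlo luminescence gave expression; GF-AFC fluorescence gave viability.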
# ATXN viability – reduces viability in counter-screen for ATXN expression inhibitors; 0.49% of 400,000 active; Potency, µM (doses to about 56.7 µM), most hits filed as cytotoxic; AID 651635; S2 cells (HEK-293 line with an ATXN2-luciferase reporter) viability, CellTiter-Fluor protease fluorescence, 24 h; note: nearly all actives have a fitted effect of over 40% in size
# Nrf2 inh – blocks Nrf2 signaling; A549 ARE-Fluc reporter, luciferase luminescence, 18-24 h; 2.1% of 360,000 active; Potency, µM (series often up to 46 µM), actives largely listed as inhibitors; note: nearly all actives have a fitted effect of over 60% in size
#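 Two sequential reads on A549 ARE_Fluc cells exposed to compound for 18-24 h: a CellTiter-Fluor fluorescence read for viability, then a luciferase luminescence read for Nrf2/ARE activity.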
# A number is an active result; 0 = inactive; ? = inconclusive; - = not tested or not shown; [ ] = remark or other dose. Shown are actives, neighbours in structure and some others; about 2.9% of the full set was active somewhere. Calls come from the whole dose curve; as a rule, active = well fitted curve in the direction sought with a large enough effect; inconclusive = small, poorly fitted or top-dose-only effect, or another doubt; inactive = no such curve, though single readings can be large; an effect the other way counts as inactive or inconclusive.
SMILES,Nrf2 activator,A549 viability,ATXN2 expr inh,ATXN viability,Nrf2 inh
CS(=O)(=O)c1ccc(NC(=O)CCN2C(=O)C3CC=CCC3C2=O)cc1 (stereo not drawn),0,0,0,0,0
CC(=O)c1cccc(-c2csc3ncnc(Sc4nnnn4C)c23)c1,?,0,6.3µM,7.9µM,?
O=C(Nc1ccc2ccccc2n1)c1ccccc1Br,11.2µM,0,0,0,?
Cn1cc(-c2[nH]c3cc(NC(=O)[C@H](N)C4CCCCC4)cc4c3c2C=NNC4=O)cn1,-,-,1.1µM,-,-
COc1cc(C(=O)OCCc2cc3ccccc3c(=O)o2)cc(OC)c1OC,0,0,?,?,?
O=C1c2cccc3cc([N+](=O)[O-])cc(c23)C(=O)N1/N=C/c1ccc(O)cc1O,0,23µM,0,0,?
O=C(CCCCN1CCCCC1)c1ccccc1,0,0,0,0,0
Cc1ccc(CS(=O)(=O)CCC(=O)N2CCOCC2)cc1,0,0,0,0,0
COc1ccc(-c2cc3nc4n(c(=O)c3s2)CCCCC4)cc1,0,0,0,0,?
Cc1cc(NC(=O)Nc2cc(Cl)sc2Cl)no1,3.2µM,0,0,0,0
Cc1ccc(N2CCN(S(=O)(=O)c3ccc4[nH]c5c(c4c3)CCCCC5)CC2)c(C)c1,0,0,0,0,0
COCCn1c(N)c(S(=O)(=O)c2cccs2)c2nc3ccccc3nc21,0,0,0,0,0
CC1CCC2(CC1)NC(=O)N(CC(=O)N(Cc1ccccc1)C(C)(C)C)C2=O (stereo not drawn),0,0,0,?,0
O=S(=O)(c1ccccc1)n1nc(-c2ccccc2)nc1NCc1ccco1,0,0,0,0,-
CCCCC(=O)NC(c1ccc(N(CC)CC)cc1)c1ccc2cccnc2c1O (stereo not drawn),0,0,2.8µM,0,?
CC(C)(C)OC(=O)NCCCC[C@@H](C(=O)NCCCCCCCCCCC(=O)N1CCN(C(=O)OC(C)(C)C)CC1)n1cc(CCO)nn1,0,?,?,35µM,?
COc1ccc(CNc2ncnc3sccc23)cc1,0,0,0,?,10µM
CCCn1cc(S(=O)(=O)c2ccc(C)c(C)c2)c(=O)c2cc(F)c(N3CCCCC3)cc21,0,0,-,-,0
N#Cc1c(NC(=O)CSc2n[nH]c(Cc3ccccc3)n2)oc(-c2ccccc2)c1-c1ccccc1,0,0,0,0,0
COc1ccc(C(=O)Nc2ccc(Cl)cc2C(=O)NCc2ccco2)cc1OC,0,?,0,0,21µM
Nc1nc(Cl)cc(N2CCC(c3cc(-c4ccc(Cl)cc4Cl)n[nH]3)CC2)n1,0,?,?,?,10.3µM
N/C(=N\OC(=O)/C=C/c1ccccc1Cl)c1ccccn1,0,0,15.8µM,0,?
CCCCC(=O)NC(c1ccccc1OC)c1ccc2cccnc2c1O (stereo not drawn),0,0,4µM,0,21µM
CC1=C(C(=O)OCc2ccc3c(c2)OCO3)C(c2ccc(Cl)cc2)NC(=O)N1 (stereo not drawn),0,?,?,0,7.3µM
COC(=O)c1ccccc1NC(=O)c1ccc(-c2nc(CSc3ccc(C)cc3)c(C)o2)cc1,0,0,0,0,?
SMILES,Nrf2 activator,A549 viability,ATXN2 expr inh,ATXN viability,Nrf2 inh
O=C(Nc1ccc2oc(-c3cccnc3)nc2c1)c1ccc(-c2ccc(OC(F)(F)F)cc2)o1,0,0,0,0,0
COc1ccc(-c2noc(-c3ccccc3OCC(=O)Nc3ccc(C(C)=O)cc3)n2)cc1,0,0,0,0,?
CC(C)(C)OC(=O)NCc1ccc(CNC(=O)c2nc[nH]c2C(=O)N2CCN(C(=O)OC(C)(C)C)CC2)cc1,0,0,?,18µM,26µM
Cc1cc(C)n(-c2nc(N(c3ccccc3)c3ccccc3)nc(-n3nc(C)cc3C)n2)n1,0,?,10µM,8.9µM,-
COc1cc(/C=N\NC(=O)c2ccc(-c3ccccc3)cc2)cc(OC)c1OC(C)=O,0,0,0,0,13µM
Cc1ccc(C)c(NC(=O)COC(=O)c2cccc3c2C(=O)c2ccccc2C3=O)c1,0,0,0,0,13µM
COc1ccc(NC(=O)C2CCCN2S(=O)(=O)c2ccc3nc(-c4ccccc4)[nH]c3c2)cc1 (stereo not drawn),0,0,0,0,0
Cn1nccc1NC(=O)Nc1cccc(Cl)c1Cl,0,0,0,0,16.4µM
O=C(C1=C[C@H](C2CCCCC2)C[C@H](OCCCCO)O1)N1CCN(Cc2ccc3c(c2)OCO3)CC1,0,?,0,0,18µM
Cc1ccc(Cl)cc1NC(=O)c1ccc(-c2nc(CSc3ccccc3)c(C)o2)cc1,0,0,?,0,13µM
CCn1c(SCc2nc3ccccc3s2)nnc1-c1cccs1,14µM,0,0,0,?
CCN(c1ccccc1)S(=O)(=O)c1cc(C(=O)Nc2ccc(F)c(F)c2)ccc1F,0,?,?,?,?
CCCC(=O)NC(c1cccc([N+](=O)[O-])c1)c1ccc2cccnc2c1O (stereo not drawn),0,-,-,?,-
Cc1ccc(C(=O)CSc2nnc3ccccn23)c(C)c1,0,0,0,0,?
CCCOC(=O)c1ccc(Oc2cn[nH]c2-c2ccc(OCC(=O)NN)cc2O)cc1,0,0,-,0,0
C=C1C(=O)O[C@@H]2[C@H]1[C@@H](OC(=O)/C(C)=C/C)C/C(C)=C\C(=O)/C=C(\C)[C@@H]2O,?,?,6.31µM,10µM,20.6µM
C=CCn1c(C)cc(C(=O)Cn2nc(C(=O)O)c3ccccc3c2=O)c1C,0,0,0,?,14.6µM
FC(F)(F)c1nc2ccccc2n2c(-c3ccc(Cl)cc3)nnc12,0,5.8µM,0,0,-
O=C(Nc1ccc(N2CCCC2)c(Cl)c1)c1ccco1,0,0,0,0,?
c1ccc(Nc2c(-c3ccco3)nc3ccccn23)cc1,0,0,0,0,?
O=C(O)CCSc1nnc(-c2ccc3c(c2)OCO3)o1,0,0,?,0,8.2µM
O=C(CCl)N1c2ccccc2OCC1c1ccccc1 (stereo not drawn),0,0,0,?,0
O=C(NNC1=Nc2ccccc2SC1)c1ccc(F)cc1,0,0,0,0,23µM
O=C(COc1ccccc1)NC1CCSC1=O (stereo not drawn),0,0,0,0,0
CCN1CCN(c2ccc(S(=O)(=O)N3CCCCC3)cc2NC(=O)/C=C/c2ccc([N+](=O)[O-])cc2)CC1,?,?,32µM,?,?
SMILES,Nrf2 activator,A549 viability,ATXN2 expr inh,ATXN viability,Nrf2 inh
Cc1ccc2nc(N(CCCN(C)C)C(=O)c3ccc(S(=O)(=O)N4CCc5ccccc5C4)cc3)sc2c1,0,?,?,?,20.6µM
O=C(Nc1ccc(S(=O)(=O)N2CCCC2)cc1)c1ccc(F)cc1,0,0,0,0,0
COc1ccc(OC)c(-c2nnc(-c3ccc(C)o3)o2)c1,11µM,0,0,0,?
Cc1ccc2nc(SC(C)C(=O)Nc3cccc([N+](=O)[O-])c3)[nH]c2c1 (stereo not drawn),0,0,0,0,20.6µM
Cc1cccc(CCNC(=O)CCc2c(C)nc3c(-c4ccc(F)cc4)c(C)nn3c2C)c1,0,0,0,0,0
COc1cc(/C=C2\SC(=O)N(c3ccc(Cl)cc3)C2=O)cc([N+](=O)[O-])c1O,0,16µM,0,0,?
Cc1ccc(NS(=O)(=O)c2ccc(NC(=O)CN(c3cc([N+](=O)[O-])ccc3C)S(C)(=O)=O)cc2)c(C)c1,0,?,?,?,9.2µM
Cc1ccc(-c2nnc(Nc3ccccc3)o2)cc1,0,0,22µM,0,?
